D2 PAM-1: positively modulates the human D2 dopamine receptor allosterically. 340,000 tested, 0.34% active. potentiation, % at 10 µM. P14416. HEK293 T-REx D2, calcium flux, EC20 dopamine potentiation. AID 485347;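 active means potentiation over 3 SD above the plate norm, cut at about 30% in these data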
Target sequence (P14416 whole entry, looked up): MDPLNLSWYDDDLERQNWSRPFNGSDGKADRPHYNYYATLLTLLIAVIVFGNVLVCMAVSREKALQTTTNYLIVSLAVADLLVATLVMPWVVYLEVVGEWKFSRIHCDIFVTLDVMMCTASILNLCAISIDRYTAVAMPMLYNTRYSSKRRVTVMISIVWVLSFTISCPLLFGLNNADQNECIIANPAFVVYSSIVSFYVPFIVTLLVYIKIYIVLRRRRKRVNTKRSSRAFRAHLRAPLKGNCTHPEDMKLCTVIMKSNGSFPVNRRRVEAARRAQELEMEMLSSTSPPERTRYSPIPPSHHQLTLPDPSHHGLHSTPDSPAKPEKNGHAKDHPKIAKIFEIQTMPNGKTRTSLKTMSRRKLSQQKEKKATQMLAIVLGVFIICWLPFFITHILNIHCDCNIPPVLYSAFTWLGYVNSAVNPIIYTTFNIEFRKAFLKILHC
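Tetracycline-induced HEK293 T-REx cells force-coupled to calcium signalling expressed D2; compounds were pin-added after a 10 s baseline, read kinetically 180 s, then an EC20 dopamine challenge followed with a further 180 s calcium read.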
D2 PAM-2: human D2 receptor positive allosteric modulation. P14416. DiscoveRx D2 beta-arrestin cells, luminescence, 90 min; 100% = 57 uM dopamine signal. 360,000 tested, 0.23% active. potentiation, % (no concentration beside the values); in the data active means potentiation above about 50%; inconclusive means mostly about 30% to 49%
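PathHunter beta-arrestin assay in DiscoveRx D2 cells. Compounds were added with an EC20 of dopamine (50 nM final) for 90 min at 37 deg C. Luminescence was read 1 h after detection reagent, with 57 uM dopamine as the EC100 control.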
D2 ag-1: human D2 receptor agonism in beta-arrestin assay | 360,000 tested, 0.084% active | DiscoveRx PathHunter D2 beta-arrestin, luminescence, 90 min; 100% = 57 uM dopamine signal | P14416 | activation, % (test concentration not listed); in the data active means activation above about 40%; inconclusive means between about 15% and that limit
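Agonist mode: compounds alone added to overnight-plated D2 PathHunter cells for 90 min at 37 C, with 57 uM final dopamine (EC100) defining full response. Beta-arrestin recruitment detected by chemiluminescent reagent, read after 1 h at ambient temperature.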
D2 ag-2: activates the human D2 dopamine receptor. P14416. HEK293 T-REx D2 cells, calcium flux agonist mode. activation, % at 2 µM. 340,000 tested, 0.53% active. AID 485358;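 active means activation over 3 SD above normal in the single-dose calcium agonist read, cut at about 30% in these data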
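Tetracycline-induced HEK293 T-REx cells with force-coupled D2 receptor, plated overnight at 30 C, loaded with no-wash calcium dye. After a 10 s baseline, compound was pin-added and calcium flux read kinetically for 180 s; calcium rises flagged agonists.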
D2 antagonist: D2 dopamine receptor (human) antagonism | 340,000 tested, 2% active | inhibition, % at 10 µM | HEK293 TREx D2 cells, calcium flux, dopamine EC80; in the data active means inhibition above about 30%; inactive means below that, where a call was filed
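Measurement of antagonist activity uses fluorescent calcium dye in inducible HEK293 T-REx D2 cells: 10 s baseline, compound addition with 180 s read, EC80 dopamine addition with a further 180 s read.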
Hits are given with their value; – = inactive; ? = inconclusive; · = no result shown; ! = repeats disagree. Hits are enriched below; roughly 2.4% of the tested compounds scored in any of these assays.

SMILES	D2 PAM-1	D2 PAM-2	D2 ag-1	D2 ag-2	D2 antagonist
Cc1nnc(NC(=O)c2cccn(Cc3ccccc3F)c2=O)s1	–	·	·	–	·
O=c1c2ccccc2nc(/C=C\c2ccc(F)cc2)n1-c1ccccc1F	–	·	·	–	·
CCN(CC)c1ccc(/C=N/c2sc3c(c2C#N)C2CCN3CC2)c(O)c1	–	–	–	34	–
COc1ccc(Br)cc1CN1CCN(CCO)CC1	–	–	–	–	55
CC1CCC2C(C)C(=O)OC3OC4(C)CCC1C32OO4 (stereo not drawn)	–	62	?	–	–
Cc1cc(OCC(=O)N2CCN(CCc3ccncc3)CC2)cc(C)c1Cl	–	·	·	·	·
CN1CCN(c2oc(-c3ccc(COc4ccccc4)o3)nc2C#N)CC1	–	·	·	–	·
O=C1NC(=O)N(Cc2ccco2)C(=O)/C1=C/C=C/c1ccco1	–	–	–	–	34
O=C(COc1ccccc1F)N1CCN(Cc2cc(=O)n3nc(-c4ccccc4Cl)sc3n2)CC1	–	·	·	–	·
COC(=O)c1cncn1C(C)c1ccccc1 (stereo not drawn)	–	–	–	–	–
N#Cc1c(Br)n(C2OC(CO)C(O)C2O)c2ncnc(N)c12 (stereo not drawn)	·	?	70	·	·
Nc1c(C(=O)NCc2ccco2)c2nc3ccccc3nc2n1CCN1CCCCC1	30	–	–	–	–
OC(CNC1CCCCC1)C(F)(F)F (stereo not drawn)	–	–	–	–	40
COc1ccccc1N1CCN(Cc2cc(C)c(C)cc2O)CC1	·	–	–	·	·
Cn1c(O)c(C=Nc2ccc(F)cc2)c(=O)[nH]c1=O	–	–	–	–	35
COc1ccc(CN2CCN(Cc3ccccc3F)CC2)cc1	–	–	–	–	31
COc1ccc(OC)c(CN2CCCC(C(=O)c3sccc3C)C2)c1 (stereo not drawn)	–	–	–	–	51
CCn1cc(C(=O)NCc2ccccc2)c2ccccc21	–	–	–	–	–
C[C@@H]1C(=O)O[C@@H]2[C@H](O)C34[C@@H]5OC(=O)C3(O[C@H]3OC(=O)[C@H](O)C34[C@H](C(C)(C)C)[C@H]5O)[C@@]12O (stereo partly drawn)	–	–	–	–	37
N=Cc1c(O)n(-c2ccccc2)c(=O)n(-c2ccccc2)c1=O	–	64	–	–	–
COc1ccccc1N=Cc1c(O)n(C)c(=O)n(C)c1=O	–	–	–	–	35
Cc1ccc(Cl)cc1NC(=O)N(Cc1ccc2c(c1)OCO2)C1CCN(Cc2ccccc2)CC1	–	·	·	–	·
Cc1ccc(-n2c(O)c(C=N)c(=O)n(-c3ccc(C)cc3)c2=O)cc1	–	–	–	–	–
COc1ccccc1N1CCN(Cc2cccc(Br)c2)CC1	–	–	–	–	76
CCn1cc(C(=O)O)c(=O)c2ccc(C)nc21	–	–	–	–	41!
SMILES	D2 PAM-1	D2 PAM-2	D2 ag-1	D2 ag-2	D2 antagonist
Cc1ccc(NC(=O)N(Cc2ccc3c(c2)OCO3)C2CCN(Cc3ccccc3)CC2)cc1Cl	·	·	·	–	·
O=C(COc1ccc(Br)cc1)Nc1ccc(Cl)cc1C(=O)c1ccccc1	–	·	·	–	·
COc1ccc2c(c1O)-c1c(OC)c(OC)cc3c1[C@H](C2)N(C)CC3	–	–	–	–	–
CCOC(=O)c1cncn1C(C)c1ccccc1 (stereo not drawn)	–	–	–	–	35
Oc1ccc(C[C@H]2NCCc3cc(O)c(O)cc32)cc1O	–	–	–	–	85
O=C(c1ccco1)c1cn(Cc2ccc(Cl)cc2)c2ccccc12	–	–	–	–	31
Cc1ccsc1C(=O)C1CCCN(Cc2cc(C(C)C)n[nH]2)C1 (stereo not drawn)	–	–	–	–	80
Cc1c(Cl)cccc1NC(=O)CN1C(=O)C(C)N=C(c2ccccc2)c2ccccc21 (stereo not drawn)	–	·	·	–	·
Cc1ccccc1-n1nc(C)c2c1NC(=O)CSC2c1ccc(N(C)C)cc1 (stereo not drawn)	–	·	·	–	·
COc1ccccc1OCCCn1cc(C(=O)c2ccco2)c2ccccc21	–	–	–	–	–
CCOC(=O)c1ccc(NC(=O)c2cccn(Cc3ccccc3F)c2=O)cc1	–	·	·	–	·
C=Cc1ccc(Cn2c(C)c(CNCCc3cc(OC)ccc3OC)c(C(=O)O)c2C)cc1	–	·	·	–	·
COc1cc(Br)cc(CN2CCN(C)CC2)c1O	–	–	–	–	–
Cc1cccc(C2CC(=O)Oc3c2c(=O)oc2ccccc32)c1 (stereo not drawn)	–	·	·	·	·
O=c1[nH]c2ccccc2n1C1CCN(CCCC(c2ccc(F)cc2)c2ccc(F)cc2)CC1	–	–	–	–	87
Cc1ccsc1C(=O)C1CCCN(Cc2ccn[nH]2)C1 (stereo not drawn)	–	–	–	–	–
O=c1[nH]c2ccccc2n1C1CCN(C(CCc2ccccc2)c2nnnn2Cc2ccccc2)CC1 (stereo not drawn)	·	52	–	·	·
COc1cccc(O)c1CN1CCCC(C(=O)c2sccc2C)C1 (stereo not drawn)	–	–	–	–	–
Cc1ccccc1Cn1cccc(C(=O)Nc2cc(Cl)ccc2C#N)c1=O	–	·	·	·	·
COc1ccc(C)cc1NC(=O)N(Cc1ccc2c(c1)OCO2)C1CCN(Cc2ccccc2)CC1	–	·	·	–	·
CSCCC(c1nnnn1Cc1ccccc1)N1CCC(n2c(=O)[nH]c3ccccc32)CC1 (stereo not drawn)	·	?	–	·	·
CCCCn1c(O)c(/C=N/N2CCOCC2)c(=O)[nH]c1=S	–	–	–	–	–
COc1ccc(OCC(=O)N2CCN(CCc3ccccn3)CC2)cc1	–	·	·	–	·
CCOC(=O)C1(CCc2ccccc2)CCN(Cc2cccc3c2OCO3)CC1	–	–	–	–	47
O=C1CC(c2ccccc2Br)c2c(c3ccccc3oc2=O)O1 (stereo not drawn)	–	·	·	–	·
SMILES	D2 PAM-1	D2 PAM-2	D2 ag-1	D2 ag-2	D2 antagonist
CCOc1ccc(NC(=O)c2c(O)[nH]c(=O)[nH]c2=O)cc1	·	–	–	·	·
Oc1ccc(CC2CC3CCN2CC3)cc1O (stereo not drawn)	–	–	–	30	–
Cc1ccc(C(C)C)c(OCC(=O)N2CCN(CCc3ccncc3)CC2)c1	–	·	·	–	·
Cc1ccc(OCC(=O)N2CCN(CCc3ccncc3)CC2)cc1C	–	·	·	–	·
CN1C(=O)C(=Cc2cn(CC(=O)N3CCCC3)c3ccccc23)C(=O)N(C)C1=O	31	–	–	–	30
CSc1ccc(CN2CCN(C(=O)Cc3ccccc3)CC2)cc1	·	–	–	·	·
CCCCn1c(O)c(C(C)=NCCc2c[nH]c3ccccc23)c(=O)[nH]c1=O	–	–	–	–	–
CCOC(=O)c1ccc(NC(=O)c2c(O)[nH]c(=O)[nH]c2=O)cc1	–	–	–	54	–
O=C(/C=C/c1c[nH]c2ccccc12)c1c(O)n(CCc2ccccc2)c(=O)[nH]c1=O	–	–	–	40	37

Screens deposited in PubChem BioAssay by National Center for Advancing Translational Sciences (NCATS).
